Whole data set: some 110,000 compounds, median “z-score” near -0.1, cut for the highest 2% near 2. Shown is part of a subset that was picked to be rich in the highest values. Calls of active or inactive are those of the source.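 Rule for the calls: active = z-score in the third read window above 3 or below -3; inactive = the rest.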
What follows are compounds tested against Metabotropic glutamate receptor 8 (Rattus norvegicus) (UniProt P70579) (assay: mGluR8 Gi/Go-coupled signaling modulation – cell-based, rat, thallium flux, HTS, primary screen (AID 488969)). Conditions: HEK293 rat mGluR8, GIRK (G protein-gated inwardly rectifying potassium channel) thallium flux, FluoZin2; at 10 µM; stronger effect = higher value; submaximal glutamate (EC20) added with thallium.
Chain of Metabotropic glutamate receptor 8 (Rattus norvegicus) (P70579 whole entry, looked up): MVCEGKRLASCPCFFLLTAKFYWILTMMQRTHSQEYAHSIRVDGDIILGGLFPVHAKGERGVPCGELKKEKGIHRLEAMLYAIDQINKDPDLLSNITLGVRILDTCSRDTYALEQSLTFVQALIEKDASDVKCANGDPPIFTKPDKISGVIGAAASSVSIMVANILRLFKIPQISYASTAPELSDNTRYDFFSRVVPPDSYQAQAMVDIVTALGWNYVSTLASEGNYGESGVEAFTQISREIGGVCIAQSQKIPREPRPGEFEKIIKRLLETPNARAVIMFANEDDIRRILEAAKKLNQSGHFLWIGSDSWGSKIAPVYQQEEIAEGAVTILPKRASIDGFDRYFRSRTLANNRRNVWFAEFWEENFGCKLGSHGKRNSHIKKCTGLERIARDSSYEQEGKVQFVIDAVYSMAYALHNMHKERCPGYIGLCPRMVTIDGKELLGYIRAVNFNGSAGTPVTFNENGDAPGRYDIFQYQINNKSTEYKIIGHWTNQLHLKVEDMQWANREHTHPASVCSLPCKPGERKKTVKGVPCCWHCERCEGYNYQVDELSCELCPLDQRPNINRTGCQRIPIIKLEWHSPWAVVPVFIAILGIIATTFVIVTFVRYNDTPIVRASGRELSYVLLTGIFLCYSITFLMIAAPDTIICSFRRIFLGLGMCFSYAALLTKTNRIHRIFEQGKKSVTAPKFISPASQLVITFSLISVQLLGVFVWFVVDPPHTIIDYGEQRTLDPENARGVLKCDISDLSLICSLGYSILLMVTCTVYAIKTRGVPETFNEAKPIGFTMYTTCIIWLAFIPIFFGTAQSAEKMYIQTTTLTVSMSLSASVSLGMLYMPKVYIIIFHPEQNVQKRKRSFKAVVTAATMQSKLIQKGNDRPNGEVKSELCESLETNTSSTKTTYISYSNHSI

SMILES | z-score
CCOc1ccccc1N1C(=O)CC(N(O)c2ccccc2)C1=O (stereo not given) | -0.0542
COc1ccc(N2CCN(C(=O)CN(c3ccccc3)S(=O)(=O)c3ccc(OC)cc3)CC2)cc1 | -0.0102
O=C(C1CCCCN1S(=O)(=O)c1ccc(F)cc1)N1CCN(c2ccccc2F)CC1 (stereo not given) | -0.386
CCCn1nc2cc(C(=O)NCCc3ccc(C)cc3)ccc2c1OCC | 2.73
Nc1cc(-c2ccc(Cl)cc2)nn1S(=O)(=O)c1ccc(Cl)cc1 | -0.0623
CCN(CCO)c1ncnc2c1sc1nc(C(C)C)c3c(c12)CC(C)(C)OC3 | -0.241
COc1ccc(CCNC(=O)c2ccc(CN3CCC(Cc4ccccc4)CC3)cc2)cc1 | -0.304
CCNC(=S)N/N=C(\C)c1ccc(N2CCOCC2)cc1 | 0.245
c1ccc(-c2noc(CSc3nnnn3-c3ccccc3)n2)cc1 | 2.18
CCC1CCCCN1C(=O)CSc1nnc(-c2ccc(Cl)cc2)o1 (stereo not given) | -0.41
O=C(Cc1cccs1)Nc1ccc(Cl)cc1 | 0.318
Fc1ccc(NC(=S)N2CCCCC2)cc1 | 0.208
CN(C)C(=O)CN(c1ccc(F)c(Cl)c1)S(C)(=O)=O | 0.00105
Cc1c(N(C)C)nc2ccccc2c1N | 2.03
Cc1cc(C)cc(OCC(=O)N2CCCCCC2)c1 | -0.242
COc1ccc(C(=O)NC(=S)N2CCC(C)CC2)cc1 | 14.2 (active)
CN1/C(=C\C(=S)NC(=O)c2cccc(Br)c2)C(C)(C)c2ccccc21 | -0.0589
C/C(=N\NC(=O)C(NC(=O)c1ccccc1)C(C)C)c1ccccc1 (stereo not given) | -0.068
CC1CCN(CCCn2c(=S)[nH]c3ccccc3c2=O)CC1 | 0.0115
Cc1ccc2cccc(NC(=O)C(F)(F)F)c2n1 | 0.599
COc1cccc(-c2nc(Oc3cc(C)cc(C)c3)c3ccccc3n2)c1O | 0.123
Cc1cccc(C(=O)/C=C2/c3ccccc3CC(C)(C)N2C)c1 | -0.509
CCC1(C)Cc2c(sc3[nH]c(=S)n(Cc4ccccc4)c(=O)c23)CO1 (stereo not given) | 8.14 (active)

SMILES | z-score
CCOC(=O)c1c(C)c(C(=O)Nc2cc(OC)ccc2OC)c(C)n1CC | -0.853
COC(=O)CSC1=NS(=O)(=O)c2ccccc21 | -2.06
c1ccc(CNc2nc(-c3cccs3)nc3ccccc23)cc1 | 0.32
CCCCCCOC(=O)/C=C/c1c(C)[nH]c(=O)[nH]c1=O | -0.139
CCOC(=O)c1ccc(NC(=O)c2ccccc2[N+](=O)[O-])cc1 | -0.169
CC(C)(C)C1CCC(OC(=O)c2ccncc2)CC1 (stereo not given) | 0.0808
O=S(=O)(N/N=C/c1cn(Cc2ccccc2)c2ccccc12)c1ccccc1 | -0.216
CCOC(=O)c1nc2cc3n(c(C)c-2c1C)C(C)C(CC)=C3C (stereo not given) | 2.31
Cc1ccsc1/C=C(\C#N)C(=O)NCc1ccco1 | -0.0871
CCN(CCNC(=O)C1CCN(Cc2nc(-c3ccc(Cl)cc3)oc2C)CC1)c1ccccc1 | 1.3
CNC(=S)SCCOc1ccccc1C | 0.297
COc1ccc(/C=N/NC(=O)C(=O)Nc2ccccn2)cc1OC | 0.813
CC(C)N1CC(C(=O)Nc2ccc(Br)c(Cl)c2)CC1=O (stereo not given) | 0.0942
O=C(Nc1cccc(-c2nnc(-c3ccccc3)o2)c1)C1CCCCC1 | -0.0325
CCc1ccc(/C=C\C(=O)N2CCc3ccccc3C2)cc1 | -0.105
O=C(CCc1ccccc1)Nc1cc(Cl)ccc1O | -0.624
COc1ccccc1C(=O)Nn1cnc2ccccc2c1=O | 0.366
O=C(NC1CC1)c1ccc2c3c(cccc13)CC2 | -0.311
COc1ccc(S(=O)(=O)Nc2cc(Sc3ncn[nH]3)c(O)c3ccccc23)cc1 | 0.366
CCOc1ccc2cc(S(=O)(=O)n3ccnc3C)ccc2c1 | 0.917
CCOc1ccccc1OCCCC(=O)Nc1sccc1C(N)=O | 0.813
Cc1ccc(S(=O)(=O)N2CCOCC2)cc1NC(=O)Cn1ccsc1=N | 0.262
Cc1ccc(S(=O)(=O)N2CCC(C(=O)N3CCC(C(=O)NCC4CCCO4)CC3)CC2)cc1 (stereo not given) | 0.137

SMILES | z-score
CCn1c(CNC(=O)c2ccco2)nnc1SCC(=O)Nc1cc(C)c(C)cc1Br | -0.121
CCOCCCNC(=O)c1ccc(CS(=O)(=O)Cc2cccc(C)c2)o1 | 0.789
Cc1ccc(N2CC(C(=O)Nc3ccncc3)CC2=O)cc1 (stereo not given) | -0.196
Cc1nn(CC(=O)OCC(=O)Nc2ccccc2[N+](=O)[O-])c(C)c1[N+](=O)[O-] | 0.113
Cc1cc([N+](=O)[O-])c2[nH]c(C(=O)N/N=C/c3ccccc3C(=O)O)c(-c3ccccc3)c2c1 | -0.455
Cc1cccc(NC(=O)CSc2nc(N)cc(N)n2)c1 | -0.298
Cc1nn(C)c(C)c1S(=O)(=O)N(CC(=O)N1CCc2ccccc2C1)c1ccc(C(C)C)cc1 | -0.0258
CCn1c(SCC(=O)N2CCC(C(N)=O)(N3CCCCC3)CC2)nnc1-c1ccccc1 | 2.65
O=S(=O)(c1ccc(N2CCC(c3ccc(Cl)cc3)=N2)cc1)N(CCO)CCO | -0.748
Cc1cc(C)cc(C(=O)NC(=S)Nc2ccc3c(c2)OCCO3)c1 | -0.353
CC(=O)c1ccc(OCC(O)CN2CCCC(C)C2)cc1 (stereo not given) | -0.0491
C=CCSc1[nH]c(=O)cc(C)c1C(N)=O | 0.533
NC(=O)C1CCN(C(=O)COc2ccc3ccccc3c2)CC1 | 0.115
Cc1csc(NC(=S)Nc2cccc(Cl)c2)n1 | 14.7 (active)
CC1CCN(c2oc(-c3ccccc3F)nc2C#N)CC1 | 2.57
NC(=O)C1CNc2ccccc2O1 (stereo not given) | 2.79
CC(NC(=O)Cc1cccs1)C(c1cccs1)N1CCOCC1 (stereo not given) | -0.108
CCn1c(=NC(=O)CSC(C)=O)sc2ccccc21 | 3.49 (active)
Cc1ccc([N+](=O)[O-])cc1NC(=O)c1ccc(C(C)(C)C)cc1 | -1.53
CCOC(=O)c1sc(Nc2nc3c(OC)cccc3s2)cc1C | -0.137
Cc1cccc(N2CCN(C(=O)Cn3cnc4c3c(=O)n(C)c(=O)n4C)CC2)c1C | -0.973
Cc1cccc(C(=O)Nc2ccc(NC(=O)Cc3ccc(Cl)cc3)cc2)c1 | -0.0593
Cc1ccccc1CN1C2=NCCCN2c2ccccc21 | 3.26 (active)

SMILES | z-score
COC(=O)C1=C(C)N(CC(C)C)C(=O)/C1=C\c1cccs1 | -0.236
COc1cccc(C2C=C(Nc3ccccc3)C(=O)N2c2ccccc2)c1 (stereo not given) | -0.22
COc1cc(C(=O)NCCc2ccc3c(c2)OCCO3)ccc1OCC(=O)N1CCOCC1 | 0.0469
O=C(NCc1cccnc1)/C(=N\O)c1ccccc1 | 2.02
CCS(=O)(=O)N1CCN(C(=O)C(c2ccccc2)c2ccccc2)CC1 | -0.138
CCOc1ccc(NC(=O)Cn2nnc(-c3ccccc3NC(=O)c3cccs3)n2)cc1 | -0.124
N/C(=N\OC(=O)CCc1ccccc1)c1ccc(Br)cc1 | 0.12
O=C(c1ccccc1)c1ccc(OCCCN2CCCC2)cc1 | -0.0127
CCOC(=O)c1cnc(SCC(=O)Nc2nc(C)c(C)s2)nc1N | 3.65 (active)
CC1(C)CC(=O)C2=C(C1)OC(N)=C(C#N)C2c1cn(-c2ccccc2)nc1-c1ccc(F)cc1 (stereo not given) | -0.436
COc1ccc(NC(=O)OCCn2c([N+](=O)[O-])cnc2C)cc1 | -0.144
CCC(=O)NC(=S)NNC(=O)c1ccc([N+](=O)[O-])cc1 | 0.17
CCOC(=O)c1c(NS(=O)(=O)c2ccc(Br)cc2)sc2c1CCC2 | 16.1 (active)
Cc1cccc(NC2=NC(=S)N(c3ccc(C(=O)O)cc3)C23CCCCC3)c1 | -0.194
O=C(CSc1nnc2scc(-c3ccccc3)n12)Nc1nsc(-c2ccccc2)n1 | -0.713
COc1ccc(Cn2nnnc2C(c2ccc(F)cc2)N2CCN(C3CCCC3)CC2)cc1 (stereo not given) | 3.92 (active)
COc1ccccc1-n1c(CNC(=O)COc2ccccc2)n[nH]c1=S | 2.71
CCCNCC1C(Oc2ccc(Cl)cc2)C(=O)N1c1ccccc1C (stereo not given) | 1.55
C1=C(CCNCC2CC2)CCCC1 | 0.204
C#CC(CO)N(CCN(Cc1ccccc1)C(C#C)CO)Cc1ccccc1 (stereo not given) | 2.19
O=C1C(=C(c2ccccc2)c2ccccc2)Nc2ccccc21 | -1.32
NNc1nc2c(F)cc(F)cc2s1 | -0.193
CCOC(=O)N1CCC(N2C(=O)c3ccccc3C2Nc2ccc(C)cc2)CC1 (stereo not given) | -0.488

SMILES | z-score
CS(=O)(=O)c1ccc2nc(NC(=O)Nc3ccc(Cl)cc3)sc2c1 | 0.161
Cc1sc2nc(SCC(=O)NCc3ccco3)n(Cc3ccccc3)c(=O)c2c1C | -0.304
O=C(NC(=S)N1CCN(c2ccc(F)cc2)CC1)C12CC3CC(CC(C3)C1)C2 | 2.89
CCOC(=O)N1CCN(C(=O)CSCC(=O)Nc2nc(-c3ccc4c(c3)OCO4)cs2)CC1 | -0.296
Cc1ccc2cc(CN(Cc3ccco3)C(=O)c3ccccc3)c(=O)[nH]c2c1C | -0.385
COc1ccccc1CNC(=O)/C=C/c1cc2c(cc1Br)OCO2 | -0.0108
COc1ccc(OC)c(-c2c[n+](=O)c3c(n2[O-])CCCC3)c1 | 0.0184
O=C(NN1CCOCC1)c1cc(-c2ccc(Br)cc2)nc2ccccc12 | 2.02
COc1ccc(CNC(=O)CN(c2cc(C)cc(C)c2)S(=O)(=O)c2c(C)noc2C)cc1 | -0.0907
O=C(Nc1ccccc1N1CCCCC1)c1ccco1 | -0.657
COc1cc(/C=C(\C#N)C(=O)Nc2cccnc2)ccc1OC(C)C | 2.99
Cc1nnc(N2C(=O)C(O)=C(C(=O)c3ccco3)C2c2ccc(C(C)(C)C)cc2)s1 (stereo not given) | -0.554
O=C(NCC1CCCO1)c1cccc(F)c1 (stereo not given) | 0.371
O=C(Nc1nnc(-c2ccccc2Cl)o1)c1nc2ccccc2s1 | 1.61
Cc1c(NC(=O)CSc2ccc(Cl)cc2)cccc1-c1nc2ncccc2o1 | -0.212
O=C(O)c1cc(=O)c2cc(Cl)ccc2o1 | -0.147
CCC(C)NC(=O)c1ccccc1C(=O)NC(C)CC (stereo not given) | 0.631
CN=C1c2c(-c3ccccc3)c3cc(OC)ccc3n2CCN1C | 4.2 (active)
Cc1ccc(C)c(NC(=S)NC(NC(=O)OCc2ccccc2)C(Cl)(Cl)Cl)c1 (stereo not given) | -0.108
O=C(Nc1cccc2ccccc12)c1ccccc1NS(=O)(=O)c1cccc2cccnc12 | -0.0553
COc1ccc2nc(N3C(=O)CC(C(C)c4ccccc4)C3=O)sc2c1 (stereo not given) | -0.143
COc1ccc(CNC(=O)CCc2c(C)nc3ncnn3c2C)cc1 | 0.418
COC(=O)c1ccc2nc(Nc3nc4ccc(F)cc4s3)sc2c1 | 0.254

— PubChem BioAssay AID488969 (Vanderbilt High Throughput Screening Facility, 2010)
